Assay [1] addresses mouse Estrogen Receptor alpha (Era), Esr1 (gene 13982) (UniProt P19785). Kind of assay: NVS_NR_mERa: NovaScreen (NVS) Nuclear Receptor Binding Assay for mouse Estrogen Receptor alpha (Era) (AID 2283378).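 Note: hit means loss of bound radioligand signal relative to DMSO.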 In short, it runs like this:
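Cell-free radioligand binding with extracted mouse Era protein; competitive displacement of radiolabelled ligand, read by filter-based scintillation counting 18 hours after dosing. Loss of signal versus DMSO baseline taken as binding; single screening concentration 25 uM, actives followed in concentration series.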

For assay [2], the target named is Estrogen receptor beta (Homo sapiens) (UniProt Q92731). As to the kind of experiment: OT_ER_ERbERb_1440: Odyssey Thera (OT) 24-hour HEK293T Protein-Complementation Assay for Estrogen Receptor-beta/-beta Homodimer (AID 2283380).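 Note: scored as signal increase over DMSO baseline for both agonists and antagonists.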 In short, it runs like this:
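HEK293T cells stably expressing ER beta LBD (aa 310-547) homodimer fragment-complementation reporter, dosed 24 h. Cells formaldehyde-fixed, Draq5-stained; gain in nuclear (agonist) or nuclear plus cytoplasmic (antagonist) fluorescence versus DMSO read by laser scanning cytometry.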

Assay [3] has as its target Estrogen receptor (Homo sapiens) (UniProt P03372). As to the kind of experiment: OT_ERa_GFPERaERE_0480: Odyssey Thera (OT) 8-hour HeLa Transcription Induction Assay for Estrogen Receptor (AID 2283381; active = hit-call score of the fitted dose curve at least 0.9, where 1 is the maximum; inactive = score below 0.9). In short, it runs like this:
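Cells (HeLa) receive compound; after 8 h, reporter fluorescence is imaged and quantified by high-content analysis. Gain-of-signal relative to DMSO gives the endpoint.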

Assay [4] shares this target. Kind of assay: OT_ERa_GFPERaERE_0120: Odyssey Thera (OT) 2-hour HeLa Transcription Induction Assay for Estrogen Receptor (AID 2283382). In short, it runs like this: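 Measures ESR1 pathway reporter gain-of-signal in HeLa cells after a 2-hour treatment, detected as fluorescent protein induction by microscopy, DMSO as baseline.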
In assay [5] the target is Bile acid receptor (Homo sapiens) (UniProt Q96RI1). As to the kind of experiment: OT_FXR_FXRSRC1_0480: Odyssey Thera (OT) 8-hour HEK293T Protein-Complementation Assay for Farnesoid X receptor/SRC-1 Co-activator (AID 2283383). In short, it runs like this: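 Co-activator recruitment to FXR was measured in living HEK293T cells, where interaction of the two fused partners restored an active fluorescent reporter. Signal gain after 8 h treatment was referenced to DMSO.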

Assay [6] has as its target Peroxisome proliferator-activated receptor gamma (Homo sapiens) (UniProt P37231). Kind of assay: OT_PPARg_PPARgSRC1_0480: Odyssey Thera (OT) 8-hour Protein-Complementation Assay for Peroxisome Proliferator-activated Receptor Gamma / SRC-1 Co-activator (AID 2283387).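 Note: nuclear to cytoplasmic split Venus YFP fluorescence ratio reporting PPARg SRC-1 interaction.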 In short, it runs like this:
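Protein-fragment complementation of split Venus YFP reports PPARg/SRC-1 interaction in HEK293T (transfected 48 h before treatment), exposed 8 h. Readout: N/C fluorescence ratio at 488 nm from imaging, Draq5 for segmentation, positive fit relative to DMSO.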

The target of assay [7] is Bile acid receptor (Homo sapiens) (UniProt Q96RI1). As to the kind of experiment: OT_FXR_FXRSRC1_1440: Odyssey Thera (OT) 24-hour HEK293T Protein-Complementation Assay for Farnesoid X receptor/SRC-1 Co-activator (AID 2283384). In short, it runs like this: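 Cell-based binding reporter: interaction of FXR with SRC-1 brings reporter fragments together, giving a fluorescence signal read 24 h after dosing of HEK293T cells.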

In assay [8] the target is Retinoic acid receptor RXR-alpha (Homo sapiens) (UniProt P19793). As to the kind of experiment: OT_NURR1_NURR1RXRa_0480: Odyssey Thera (OT) 8-hour HEK293T Protein Complementation Assay for Nurr1/retinoid X receptor (RXR) (AID 2283385). In short, it runs like this: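 Compounds are applied to HEK293T cells carrying Nurr1 and RXRα linked to reporter fragments. After 8 h, fluorescence intensity reports heterodimer formation, with DMSO as baseline.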

Assay [9] has the same target. As to the kind of experiment: OT_NURR1_NURR1RXRa_1440: Odyssey Thera (OT) 24-hour HEK293T Protein Complementation Assay for Nurr1/retinoid X receptor (RXR) (AID 2283386). In short, it runs like this: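 Measured as fluorescence from a reconstituted split reporter, this 24 h HEK293T complementation assay scores compound-induced gain of Nurr1/RXRα association relative to DMSO.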

The target of assay [10] is Agonist Androgen Response Element (ARE), AR (gene 367) (UniProt P10275). As to the kind of experiment: OT_AR_ARELUC_AG_1440: Odyssey Thera (OT) 24-hour CHO-K1 Luciferase Assay for Agonist Androgen Response Element (ARE) (AID 2283379). In short, it runs like this:
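CHO-K1 cells carrying an ARE-driven luciferase reporter were exposed to compounds for 24 h. Luminescence was then read after adding a D-luciferin/ATP mix, and activity was scored as a gain in signal over DMSO vehicle.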

Structures are written as SMILES. Results filed as inconclusive are left out. Calls of active or inactive are those of the source. Rule for the calls, unless noted: active = hit-call score of the fitted dose curve at least 0.9, where 1 is the maximum; inconclusive = response in the unintended direction; inactive = score below 0.9.

We go through 33 compounds from PubChem BioAssay (EPA / NIEHS).

Sequence of Agonist Androgen Response Element (ARE), AR (gene 367) (P10275 whole entry, looked up): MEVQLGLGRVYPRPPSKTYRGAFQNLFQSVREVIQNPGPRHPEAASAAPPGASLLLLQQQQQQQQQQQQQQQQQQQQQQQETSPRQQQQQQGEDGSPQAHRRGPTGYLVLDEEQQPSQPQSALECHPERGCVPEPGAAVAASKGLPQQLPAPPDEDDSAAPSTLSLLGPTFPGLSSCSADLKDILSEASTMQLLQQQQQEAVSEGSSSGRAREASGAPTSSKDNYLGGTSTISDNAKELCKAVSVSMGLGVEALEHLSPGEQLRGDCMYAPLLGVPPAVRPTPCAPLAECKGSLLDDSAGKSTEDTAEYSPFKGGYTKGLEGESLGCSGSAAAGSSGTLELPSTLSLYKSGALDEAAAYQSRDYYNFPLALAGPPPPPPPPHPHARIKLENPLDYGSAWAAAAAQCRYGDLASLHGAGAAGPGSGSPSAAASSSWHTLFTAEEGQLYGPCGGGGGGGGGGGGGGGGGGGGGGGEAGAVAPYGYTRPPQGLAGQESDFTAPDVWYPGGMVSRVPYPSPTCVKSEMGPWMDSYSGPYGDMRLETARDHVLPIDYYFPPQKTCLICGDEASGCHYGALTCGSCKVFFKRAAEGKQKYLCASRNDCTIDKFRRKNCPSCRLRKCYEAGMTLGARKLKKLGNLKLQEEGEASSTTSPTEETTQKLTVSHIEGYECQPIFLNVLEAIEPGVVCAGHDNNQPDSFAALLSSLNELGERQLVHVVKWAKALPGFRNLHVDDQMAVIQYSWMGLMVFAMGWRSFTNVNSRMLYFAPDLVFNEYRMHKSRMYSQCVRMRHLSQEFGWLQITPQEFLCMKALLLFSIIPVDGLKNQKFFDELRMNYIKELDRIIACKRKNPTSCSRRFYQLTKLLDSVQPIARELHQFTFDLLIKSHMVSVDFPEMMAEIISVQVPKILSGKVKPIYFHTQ
Sequence of Estrogen receptor (Homo sapiens) (P03372 whole entry, looked up): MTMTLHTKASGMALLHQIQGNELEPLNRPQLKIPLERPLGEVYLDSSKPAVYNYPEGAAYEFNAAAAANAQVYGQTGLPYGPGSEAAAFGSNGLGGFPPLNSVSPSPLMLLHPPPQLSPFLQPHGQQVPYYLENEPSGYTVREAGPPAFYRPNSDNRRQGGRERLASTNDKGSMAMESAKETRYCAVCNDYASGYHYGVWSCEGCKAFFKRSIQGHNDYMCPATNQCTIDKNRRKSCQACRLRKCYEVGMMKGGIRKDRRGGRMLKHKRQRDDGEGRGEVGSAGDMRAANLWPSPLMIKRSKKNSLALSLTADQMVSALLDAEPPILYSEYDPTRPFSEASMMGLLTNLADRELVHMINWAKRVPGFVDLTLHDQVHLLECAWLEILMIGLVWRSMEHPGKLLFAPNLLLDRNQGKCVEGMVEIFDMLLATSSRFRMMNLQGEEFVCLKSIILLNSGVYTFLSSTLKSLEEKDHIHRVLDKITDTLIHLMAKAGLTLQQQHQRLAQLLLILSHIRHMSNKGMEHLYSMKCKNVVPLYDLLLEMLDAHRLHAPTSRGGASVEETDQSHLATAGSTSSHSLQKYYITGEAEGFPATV
Sequence of mouse Estrogen Receptor alpha (Era), Esr1 (gene 13982) (P19785 whole entry, looked up): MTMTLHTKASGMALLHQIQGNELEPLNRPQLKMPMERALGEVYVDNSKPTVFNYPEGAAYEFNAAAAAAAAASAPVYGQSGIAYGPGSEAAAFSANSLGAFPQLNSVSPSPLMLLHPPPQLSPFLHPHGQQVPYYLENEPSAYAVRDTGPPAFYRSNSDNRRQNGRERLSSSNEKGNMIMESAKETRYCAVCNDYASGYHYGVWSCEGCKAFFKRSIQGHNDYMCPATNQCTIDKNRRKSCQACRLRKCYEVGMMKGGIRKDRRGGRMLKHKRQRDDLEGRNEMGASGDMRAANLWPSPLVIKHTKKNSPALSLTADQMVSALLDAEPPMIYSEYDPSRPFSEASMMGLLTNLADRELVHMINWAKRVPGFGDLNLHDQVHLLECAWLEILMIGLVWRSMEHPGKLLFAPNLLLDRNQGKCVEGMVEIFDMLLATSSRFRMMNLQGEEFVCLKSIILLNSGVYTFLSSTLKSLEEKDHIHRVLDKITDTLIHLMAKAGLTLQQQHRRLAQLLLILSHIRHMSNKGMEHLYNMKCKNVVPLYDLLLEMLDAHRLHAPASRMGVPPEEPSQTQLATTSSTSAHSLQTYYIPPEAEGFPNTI
Sequence of Peroxisome proliferator-activated receptor gamma (Homo sapiens) (P37231 whole entry, looked up, the tested form may be a part): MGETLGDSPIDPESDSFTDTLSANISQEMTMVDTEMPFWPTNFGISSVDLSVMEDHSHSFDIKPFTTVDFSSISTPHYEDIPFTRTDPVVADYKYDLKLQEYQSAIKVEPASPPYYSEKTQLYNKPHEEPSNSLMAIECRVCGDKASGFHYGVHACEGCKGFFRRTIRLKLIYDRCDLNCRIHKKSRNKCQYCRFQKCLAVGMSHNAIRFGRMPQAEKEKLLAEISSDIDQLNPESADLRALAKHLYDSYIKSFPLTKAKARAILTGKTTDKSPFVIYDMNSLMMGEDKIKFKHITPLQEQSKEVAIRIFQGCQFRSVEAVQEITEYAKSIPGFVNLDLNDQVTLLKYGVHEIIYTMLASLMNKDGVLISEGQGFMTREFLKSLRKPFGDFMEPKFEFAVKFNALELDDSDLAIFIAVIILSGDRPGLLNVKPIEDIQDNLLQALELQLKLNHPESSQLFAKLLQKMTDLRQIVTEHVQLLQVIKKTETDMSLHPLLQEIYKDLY
Sequence of Bile acid receptor (Homo sapiens) (Q96RI1 whole entry, looked up, the tested form may be a part): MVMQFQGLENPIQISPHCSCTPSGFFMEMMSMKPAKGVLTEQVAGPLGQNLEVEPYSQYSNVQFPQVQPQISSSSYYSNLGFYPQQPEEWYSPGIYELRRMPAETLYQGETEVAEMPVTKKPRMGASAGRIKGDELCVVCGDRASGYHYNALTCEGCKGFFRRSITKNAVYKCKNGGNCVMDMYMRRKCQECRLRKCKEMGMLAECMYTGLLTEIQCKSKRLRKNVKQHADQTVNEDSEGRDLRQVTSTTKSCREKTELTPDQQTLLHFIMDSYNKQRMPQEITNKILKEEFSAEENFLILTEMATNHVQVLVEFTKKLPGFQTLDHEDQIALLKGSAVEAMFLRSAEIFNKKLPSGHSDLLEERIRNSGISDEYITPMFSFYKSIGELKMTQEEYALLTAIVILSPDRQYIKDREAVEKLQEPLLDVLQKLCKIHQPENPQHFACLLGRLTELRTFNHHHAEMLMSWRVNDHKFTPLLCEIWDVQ
Sequence of Retinoic acid receptor RXR-alpha (Homo sapiens) (P19793 whole entry, looked up, the tested form may be a part): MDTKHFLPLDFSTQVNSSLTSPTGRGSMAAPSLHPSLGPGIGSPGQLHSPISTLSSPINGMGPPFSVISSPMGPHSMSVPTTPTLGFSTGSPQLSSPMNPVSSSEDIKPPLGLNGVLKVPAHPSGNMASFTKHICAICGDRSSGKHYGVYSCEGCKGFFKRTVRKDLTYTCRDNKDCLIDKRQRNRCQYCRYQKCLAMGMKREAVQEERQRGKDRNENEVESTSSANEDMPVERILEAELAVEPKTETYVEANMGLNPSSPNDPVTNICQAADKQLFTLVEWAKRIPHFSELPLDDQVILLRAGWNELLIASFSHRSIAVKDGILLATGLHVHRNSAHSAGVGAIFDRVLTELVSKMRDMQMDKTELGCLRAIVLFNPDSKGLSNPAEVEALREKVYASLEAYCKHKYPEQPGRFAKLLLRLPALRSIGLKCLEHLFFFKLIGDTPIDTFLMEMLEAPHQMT
Sequence of Estrogen receptor beta (Homo sapiens) (Q92731 whole entry, looked up, the tested form may be a part): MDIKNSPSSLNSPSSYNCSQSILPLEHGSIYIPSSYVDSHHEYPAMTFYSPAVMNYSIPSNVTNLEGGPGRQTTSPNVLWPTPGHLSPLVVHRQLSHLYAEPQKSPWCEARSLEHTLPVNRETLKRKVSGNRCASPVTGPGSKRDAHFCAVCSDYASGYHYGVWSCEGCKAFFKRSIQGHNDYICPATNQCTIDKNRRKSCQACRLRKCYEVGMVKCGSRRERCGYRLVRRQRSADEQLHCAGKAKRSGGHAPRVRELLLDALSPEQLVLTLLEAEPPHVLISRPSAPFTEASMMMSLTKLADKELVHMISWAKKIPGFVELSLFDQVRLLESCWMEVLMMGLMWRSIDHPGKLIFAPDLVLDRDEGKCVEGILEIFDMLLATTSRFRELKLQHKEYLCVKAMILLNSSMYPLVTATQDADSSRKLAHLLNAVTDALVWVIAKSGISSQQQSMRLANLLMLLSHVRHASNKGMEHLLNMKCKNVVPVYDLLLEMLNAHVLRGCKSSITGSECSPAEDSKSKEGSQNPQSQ

Consider `C=C[C@](C)(O)CC[C@@H]1[C@@]2(C)CCCC(C)(C)[C@@H]2CC[C@@]1(C)O`, for which, in assay [1], the result was inactive.
In the case of `O=C1CCCCCN1SSN1CCCCCC1=O`, the result in assay [1] was inactive.
As for `C#CC1(O)CC[C@H]2[C@@H]3CCC4=CCCC[C@@H]4[C@H]3CC[C@@]21C` (stereo partly drawn), the concentration at half-maximal activity (AC50) in assay [1] was 6.99 µM (active).
As for `CCCCCCCC/C=C\CCCCCCCC(=O)O`, the AC50 in assay [1] was 35.8 µM (active). Moreover, the outcome in assay [2], in assay [3], in assay [4], in assay [5] and in assay [6] was inactive.
For the compound `CC/C=C\C/C=C\C/C=C\CCCCCCCC(=O)O`, the compound was called inactive in assay [1], in [2], in [3], in assay [4], in assay [5] and in assay [7]. Further, the result in [8] and in assay [6] was inactive.
With `CCCCC/C=C\C/C=C\CCCCCCCC(=O)OC`, the compound was called inactive in assay [1], in [2], in [3], in assay [4] and in assay [6]. For the same compound, the concentration at half-maximal activity (AC50) in assay [8] is 12 µM (active); in assay [9] it was 50 µM (active).
As for `O=C1Nc2ccccc2C1(c1ccc(O)cc1)c1ccc(O)cc1`, in assay [1], the concentration at half-maximal activity (AC50) is 6.61 µM (active).
Regarding `CC(C)(C)C(=O)CCc1ccc(Cl)cc1`, in assay [1], the call was inactive.
As to `CCC(C)OC(=O)c1ccc(O)cc1` (stereo not drawn), the AC50 in assay [1] was 4.99 µM (active).
Turning to `CN(C)c1ccc(C(=N)c2ccc(N(C)C)cc2)cc1`, the compound was classed as inactive in [1], in assay [2], in assay [3] and in assay [4]. Further, the AC50 in assay [8] was 27.7 µM (active); in [9], 26.7 µM (active); in assay [6], 30.6 µM (active).
`CCCCCCCCCCCCCOP(=O)(O)O`: the AC50 in [1] is 39.4 µM (active). Moreover, the compound was classed as inactive in assay [2], in [3], in [4], in [8], in assay [9] and in assay [6].
As to `O=C(O)CCCCCCCCCC(=O)O`, the outcome in [1] was inactive.
The same measure, in the same setting: the same measure for `O=CN1CCCCC1`: “inactive”.
Turning to `COc1ccc(-c2coc3cc(O)ccc3c2=O)cc1`, the concentration at half-maximal activity (AC50) in assay [1] is 0.143 µM (active).
Take `NC(CO)(CO)CO`: the outcome in assay [1], in assay [3], in assay [4], in assay [8], in [9] and in [6] was inactive.
For the compound `CCCCCCCOC(=O)CCC`, the compound was classed as inactive in assay [2], in assay [3], in assay [4], in [8], in [9] and in assay [6].
Turning to `CC(=O)OC(C)C`, the result in assay [1], in [4], in assay [8] and in assay [6] was inactive. Also, the AC50 is 25.9 µM (active) in assay [2] and 69.2 µM (active) in assay [3].
With `CC(C)=CCC[C@H](C)CCO`, the results for the concentration at half-maximal activity (AC50) in assay [10] and in assay [8] were 239 nM (active) and 75.8 µM (active), respectively. In addition, the compound was called inactive in [2], in assay [3], in assay [4] and in assay [9].
On to `CC(C)(C)c1ccc(-c2ccc(C(C)(C)C)cc2)cc1`, for which the compound was called inactive in [10], in [2], in assay [3], in assay [4] and in [6]. The AC50 in assay [5] was 33.5 µM (active); in assay [7], 76.6 µM (active); in assay [8], 85.6 µM (active); in [9], 78.3 µM (active).
Turning to `CCOC(=O)Cc1cccc2ccccc12`, the compound was called inactive in assay [2], in assay [3], in assay [4], in assay [8], in assay [9] and in assay [6].
As to `CCCCCCCCO[C@@H]1O[C@H](CO)[C@@H](O)[C@H](O)[C@H]1O`, the outcome in [2], in [3], in [4], in [5] and in assay [6] was inactive.
Take `CC(C)(C)c1ccc(OC(=O)c2ccccc2O)cc1`: the AC50 is 32 µM (active) in assay [2]; 35.6 µM (active) in assay [5]; 75.9 µM (active) in [7]; 50 µM (active) in assay [8]; 89 µM (active) in [9]. For the same compound, the compound was called inactive in [3], in [4] and in [6].
In the case of `CC(C)c1ccc2cc(C(C)C)ccc2c1`, the compound was classed as inactive in assay [2], in [3], in assay [4], in assay [8] and in assay [6]. In addition, the AC50 in assay [9] is 97.6 µM (active).
With `CC(C)C1=CC2=CC[C@@H]3[C@](C)(CCC[C@@]3(C)C(=O)O)[C@H]2CC1`, the compound was classed as inactive in assay [1], in assay [3], in assay [4], in assay [8], in [9] and in assay [6].
Consider `CC(C)c1ccc2c(C(C)C)cc(C(C)C)c(S(=O)(=O)O)c2c1`, for which the call in assay [10], in assay [3], in assay [4], in assay [5], in assay [8] and in assay [6] was inactive.
Consider `Cn1c([N+](=O)[O-])cnc1COC(N)=O`, for which the outcome in assay [2], in assay [3], in assay [4], in assay [8], in [9] and in assay [6] was inactive.
As for `O=S1(=O)OC(c2ccc(O)cc2)(c2ccc(O)cc2)c2ccccc21`, the half-maximal activity concentration (AC50) in assay [1] is 20.1 µM (active); in [3], 73 µM (active). For the same compound, the result in [2], in assay [4], in [9] and in assay [6] was inactive.
For `NC(=O)c1ccccc1O`, the call in assay [2], in [3], in assay [4], in [5], in [7] and in [8] was inactive. The result in assay [9] and in [6] was inactive.
With `CC=C1CC2C=CC1C2` (stereo not drawn), the result in assay [2], in assay [3], in [4], in assay [5], in assay [7] and in assay [8] was inactive. Also, the compound was classed as inactive in assay [9] and in assay [6].
As to `O=C(C(Cl)Cl)N1CCOC12CCCCC2`, the outcome in assay [2], in [3], in assay [4], in [5], in assay [7] and in assay [8] was inactive. In addition, the outcome in assay [9] and in assay [6] was inactive.
On to `CO[Si](OC)(OC)c1ccccc1`, for which the outcome in assay [2], in assay [3], in assay [4], in assay [8], in assay [9] and in assay [6] was inactive.
Take `CCCCCCCC/C=C\CCCCCCCC(=O)OCCO`: the outcome in assay [2], in assay [3], in assay [4] and in [6] was inactive. The AC50 is 38.4 µM (active) in assay [8] and 38.7 µM (active) in assay [9].
On to `CCCCC(CC)CCC(CC(C)C)OS(=O)(=O)O` (stereo not drawn), for which the compound was classed as inactive in [2], in [3], in assay [4], in [8], in assay [9] and in assay [6].
